SW480 rereplic: induces DNA re-replication in SW480 colon adenocarcinoma cells; SW480 DNA re-replication, Hoechst DNA content imaging, 48 h; Potency, µM (top dose mostly 46.1 µM), for inactives: at the highest dose re-replication activation, most hits filed as activators; actives 1.8% (n = 340,000); AID 624297; also: % of control where 0% means no effect; nearly all actives have a fitted effect of over 55% in size
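Quantitative HTS format with DMSO vehicle controls; 48 hr drug incubation at 37 C, then 40 min Hoechst staining and scanning imager measurement at 405 nm excitation.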
KB-V1 cytotox: kills drug-selected multidrug resistant KB-V1 cells; KB-V1 MDR cells viability, CellTiter-Glo, 72 h; Potency, µM (top dose mostly 46.1 µM), actives largely listed as cytotoxic; actives 3.4% (n = 400,000); AID 1347076; also: % is scaled to controls: 0 for no effect and ±100 for the full control effect; nearly all actives have a fitted effect of over 60% in size
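Readout: CellTiter-Glo luminescence, 10 min after addition. Cells: KB-V1 MDR subline, 72 h at 37 degrees C with compound. Analysis: corrected, normalized data fitted to concentration-effect curves.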
MCF10A rerep: induces DNA re-replication in MCF 10a normal breast cells. actives 2.9% (n = 350,000). Potency, µM (highest dose often 46.1 µM), for inactives: at the top dose activity, positive = re-replication, actives largely listed as activators. MCF 10A DNA re-replication, Hoechst nuclear intensity, 48 h; also: % of control where 0% means no effect; nearly all actives have a fitted effect of over 50% in size
KB-3-1 cytotox: kills parental KB-3-1 adenocarcinoma cells; Potency, µM (titrated, usually from 46.1 µM), most hits filed as cytotoxic; actives 1.4% (n = 400,000); KB-3-1 viability, CellTiter-Glo ATP luminescence, 72 h; also: % is scaled to controls: 0 for no effect and ±100 for the full control effect; nearly all actives have a fitted effect of over 60% in size
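Cytotoxicity measured as CellTiter-Glo luminescence after 72 h at 37 C. Compound titrations were pinned onto drug-naive KB-3-1 parental adenocarcinoma cells grown in DMEM with 10% FBS, and normalized data fitted to concentration-response curves.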
ELG1 repair inh: blocks ELG1-dependent DNA repair in HEK293T cells | HEK293T ELG1-luciferase reporter, luminescence, 16 h; DNA damage induced by 5-fluorouridine | Potency, µM (titrated, usually from 46.1 µM), without a hit: top-dose activity change, negative = inhibition, actives largely listed as inhibitors | actives 2.3% (n = 330,000); also: % is scaled to controls: 0 for no effect and ±100 for the full control effect; nearly all actives have a fitted effect of over 55% in size
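HEK293T cells expressing luciferase-tagged ELG1 (2,000/well) received 5-Fluorouridine plus compound or DMSO for 16 hr at 37 °C. Luciferase was read by ONE-Glo luminescence after 30 min at room temperature.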
* hit, by the source's call; i = inactive; u = inconclusive; x = no result given; [ ] = another dose, or the depositor's remark. Only some compounds are listed: those with a hit (about 8.1% of all), similar ones and a draw of the others. Calls follow the shape of the dose curve; as a rule, active = well fitted curve in the direction sought with a large enough effect; inconclusive = small, poorly fitted or top-dose-only effect, or another doubt; inactive = no such curve, though single readings can be large; an effect the other way counts as inactive or inconclusive. Potency is read from the fitted curve at half-maximal effect.

SMILES	SW480 rereplic	KB-V1 cytotox	MCF10A rerep	KB-3-1 cytotox	ELG1 repair inh
COc1ccccc1N(C)S(=O)(=O)c1ccc(C(=O)NC2CCCCC2)cc1	-3%	i	15%	i	23µM*
Cc1cc(C)c2nc(NC(=O)c3ccc4c(=O)n5c(nc4c3)CCCCC5)sc2c1	-1%	i	16%	i	10µM*
O=C(NCCCN1CCN(c2ccc(F)cc2)CC1)c1cnn(-c2ccc(F)cc2)c1-n1cccc1	x	18µM*	x	u	x
CCc1ccc2[nH]c3nc(SCc4nnc(-c5ccccc5)o4)nnc3c2c1	2%	i	-5%	i	-13%
CCOc1ccc(NC(=O)N2CCN(Cc3ccc4c(c3)OCO4)CC2)cc1	-9%	i	-3%	i	-17%
COc1ccc(-c2csc(NC(=S)NC(=O)/C=C/c3ccco3)n2)cc1OC	9.2µM*	6.5µM*	6.5µM*	7.3µM*	u
O=C(CCS(=O)(=O)c1ccc(Cl)cc1)Nc1nccs1	u	i	u	i	-1%
Cc1cc(C)n2nc(SCCC(=O)NCCc3ccccc3)nc2n1	-3%	15µM*	10%	i	0%
CC1(C)CC(=O)C(C=NCCN2CCN(C(=O)NC34CC5CC(CC(C5)C3)C4)CC2)=C(O)C1	-1%	u	10%	i	8%
OC[C@@H]1CN(Cc2cccs2)C[C@H](n2cnc3c(NC4CCC4)ncnc32)O1	x	i	x	i	x
COc1ccc(NC(=O)Cn2nnc(-c3ccccc3NS(=O)(=O)c3ccc(OC)cc3)n2)cc1	14%	u	u	u	u
COc1nc(-c2ccccc2)ccc1-c1noc(C)n1	-1%	u	13µM*	i	x
O=C(NCc1ccccc1)N1CCn2c(nc3ccccc32)C1	1%	18µM*	-1%	i	-4%
COC(=O)c1ccccc1NC(=O)n1cc(C)cn1	-10%	i	-1%	i	-2%
Cc1ccc(C(=O)c2sc3nc4c(cc3c2N)CCC4)cc1	-7%	i	6%	i	u
CC1(C)CC(N2CCCC2)=CC(=[N+]2CCCC2)C1	0%	i	-2%	18µM*	-8%
CCOC(=O)c1ccc(N2C(=O)C3C(/C=C/c4ccccc4)OC4(C(=O)c5ccccc5C4=O)C3C2=O)cc1 (centres undefined)	-6%	i	26µM*	i	-1%
O=c1oc2ccccc2c(Nc2ccc3ccccc3c2)c1[N+](=O)[O-]	21%	i	u	u	-4%
O=C(NCC(=O)N(c1ccc(F)cc1)C(C(=O)NC1CCCCC1)c1cccnc1)c1ccco1 (centres undefined)	-3%	i	-4%	i	8%
O=C(CNCC1CCCO1)Nc1ccccc1N1CCCCCC1 (centres undefined)	-3%	6.5µM*	14%	i	-3%
COc1cccc(/C=C/C(=O)Nc2ccc(OC)nc2)c1	-7%	18µM*	-8%	u	18%
CSc1nc(N(C)NC(=O)c2ccccc2)c2ccccc2n1	u	1.2µM*	1.6µM*	1µM*	8%
NC(=S)NN=C1c2cc(S(=O)(=O)N3CCOCC3)ccc2-c2ccc(S(=O)(=O)N3CCOCC3)cc21	4%	i	15%	i	u
CCC(C)(C)NC(=O)C(c1ccc(C)cc1)N(Cc1cccs1)C(=O)c1ccc2c(c1)OCCO2 (centres undefined)	-1%	18µM*	-3%	i	-17%
Cc1ccc(C(=O)O/N=C/c2ccc3c(c2)OCO3)cc1	0%	i	10%	i	4%
SMILES	SW480 rereplic	KB-V1 cytotox	MCF10A rerep	KB-3-1 cytotox	ELG1 repair inh
Cn1ncc2cc(NC(N)=S)ccc21	0%	i	-4%	i	-9%
O=C(COC(=O)c1ccc([N+](=O)[O-])o1)NCc1ccccc1	1%	i	2%	i	2%
CCOc1ccc(CCNC(=O)c2cc3c(-c4cccc(OC)c4)nn(C)c3s2)cc1OCC	x	23µM*	x	u	x
Cc1cccc(N2CC(C(=O)Nc3ccc(S(=O)(=O)N4CCCCC4)cc3)CC2=O)c1C (centres undefined)	8%	i	13µM*	i	-13%
c1ccc(N2CCN(c3ncnc4c3oc3ccccc34)CC2)cc1	-3%	16µM*	3%	i	u
CCCCCNc1nc(N2CCCC2)c2c(c1C#N)CCN(C)C2	u	23µM*	11µM*	u	-7%
N#C/C(=C\c1cccc(NC(=O)c2ccccc2Cl)c1)C(=O)NCCc1ccccc1	18µM*	i	u	u	15µM*
COc1ccc(-c2c(C)nn3c(N4CCC(C(=O)NCCN(C)C)CC4)cc(C)nc23)cc1OC	-7%	i	11%	i	8%
Cc1ccc(C#N)c(SCCN2CCCCC2)n1	1%	i	-2%	i	-7%
O=C1c2ccccc2NC(c2cccs2)N1O (centres undefined)	-78%	i	-1%	i	17%
O=C(Nc1nccs1)c1ccc(COc2ccc(F)cc2)o1	-6%	i	2.9µM*	i	-26%
COc1cc2c(cc1OC)C(c1cccc(Cl)c1)CC(=O)N2 (centres undefined)	-6%[9.22 µM]	i	0%	i	0%
COc1ccc2c(c1)[C@H]1[C@H](CO2)[C@H](c2ccccc2)[C@]2(C)C(=O)Nc3ccc(Cl)cc3C(=O)N12	u	i	7%	i	x
Cc1ccc(NC(=O)C2(N(C(=O)Cn3nnnc3N)c3ccc(C)cc3)CCCCC2)cc1	-1%	i	10%	i	-3%
COc1cccc(Nc2nc(NCCO)c3ccccc3n2)c1	u	u	u	u	16µM*
CS(=O)(=O)N1CCN(c2ccc(NC(=O)c3ccc([N+](=O)[O-])o3)cc2)CC1	-78%	18µM*	2.1µM*	i	u
COc1ccc(C(C)NC(=O)c2ccc([N+](=O)[O-])cc2)cc1OC (centres undefined)	-40%	21µM*	8%	i	-24%
COc1ccc(-c2cnc3c(NC=O)cc(-c4ccc(S(C)(=O)=O)cc4)cn23)cc1OC	x	i	x	u	x
O=C(c1cc2ccccc2c(=O)o1)N1CCCCCC1	1%	i	3%	i	u
COc1ccc(CCC(=O)OCC(=O)Nc2ccc3[nH]c(=O)[nH]c3c2)cc1	5%	i	2%	i	19%

Assay outcomes from PubChem BioAssay.
